Assay results reported in the supplement of paper PMC10849652.
About 7,900 targets were measured; listed, in parts, are those with a hit and a random draw of the rest. About 0.6% of all pairs of compound and target were hits. A number with no mark means an inactive call.

Each target was assayed with CC1=C(C=C(C=C1)NC(=O)C2=CC(=CC=C2)C(C)(C)C#N)NC3=CC4=C(C=C3)N=CN(C4=O)C (assay: log2 fold change, soluble protein after heating vs DMSO (PISA); higher = thermal stabilisation; K562 cells, 10 uM, 30 min; active = over 0.2 and 3.5 SD of the protein, either way, in both replicates (recomputed)).
Summary of the method: (§1)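 K562 cells at 2×10^6 cells/mL were given 10 μM compound for 30 min. Aliquots then went through 3 min of heating across 48°C-58°C, were pooled, and were extracted in PBS with 0.5% NP-40 at 4°C, and the supernatant after 21,000xg for 90 min was quantified by TMTpro 16plex LC-MS/MS with channel sums equalised. Thermal stability relative to control samples, from duplicates, is given as log2 fold change.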

UniProt Q12851, sequence (Q12851 whole entry, looked up): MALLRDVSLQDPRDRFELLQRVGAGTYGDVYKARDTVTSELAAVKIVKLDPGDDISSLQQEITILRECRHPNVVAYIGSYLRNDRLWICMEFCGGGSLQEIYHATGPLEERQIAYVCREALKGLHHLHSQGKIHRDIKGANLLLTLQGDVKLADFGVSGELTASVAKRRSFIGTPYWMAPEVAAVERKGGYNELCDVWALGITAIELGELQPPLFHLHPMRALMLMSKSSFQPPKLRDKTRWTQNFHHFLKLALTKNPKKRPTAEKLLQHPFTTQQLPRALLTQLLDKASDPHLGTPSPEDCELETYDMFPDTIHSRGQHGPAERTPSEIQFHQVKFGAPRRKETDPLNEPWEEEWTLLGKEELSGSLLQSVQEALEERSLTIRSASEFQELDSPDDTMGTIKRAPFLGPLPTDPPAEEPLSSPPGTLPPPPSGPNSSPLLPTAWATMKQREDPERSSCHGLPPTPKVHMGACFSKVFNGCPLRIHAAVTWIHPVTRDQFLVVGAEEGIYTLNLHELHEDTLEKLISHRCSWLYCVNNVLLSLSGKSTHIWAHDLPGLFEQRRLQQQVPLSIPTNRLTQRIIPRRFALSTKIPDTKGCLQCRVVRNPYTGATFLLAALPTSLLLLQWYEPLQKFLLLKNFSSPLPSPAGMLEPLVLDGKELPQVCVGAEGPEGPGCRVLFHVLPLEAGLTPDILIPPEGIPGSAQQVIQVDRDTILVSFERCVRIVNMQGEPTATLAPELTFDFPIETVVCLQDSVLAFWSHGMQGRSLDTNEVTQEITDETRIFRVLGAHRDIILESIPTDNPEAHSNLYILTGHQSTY
UniProt A4D2B0, sequence (A4D2B0 whole entry, looked up): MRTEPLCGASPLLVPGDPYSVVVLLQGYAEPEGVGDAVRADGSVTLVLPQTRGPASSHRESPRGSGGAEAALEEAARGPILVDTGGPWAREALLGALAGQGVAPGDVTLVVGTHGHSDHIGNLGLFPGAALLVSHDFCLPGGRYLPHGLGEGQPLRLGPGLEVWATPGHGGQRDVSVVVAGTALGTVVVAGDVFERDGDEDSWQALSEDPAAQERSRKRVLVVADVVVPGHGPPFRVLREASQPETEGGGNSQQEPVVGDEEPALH
UniProt Q86UD3, sequence (Q86UD3 whole entry, looked up): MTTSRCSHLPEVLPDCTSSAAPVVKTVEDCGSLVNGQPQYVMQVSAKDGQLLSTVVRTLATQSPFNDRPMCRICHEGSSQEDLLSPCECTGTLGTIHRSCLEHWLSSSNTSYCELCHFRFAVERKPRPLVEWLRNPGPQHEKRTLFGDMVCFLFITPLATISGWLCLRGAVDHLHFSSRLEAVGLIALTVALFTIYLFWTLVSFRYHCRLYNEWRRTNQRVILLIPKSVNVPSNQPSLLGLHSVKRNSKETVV
UniProt P13473, sequence (P13473 whole entry, looked up): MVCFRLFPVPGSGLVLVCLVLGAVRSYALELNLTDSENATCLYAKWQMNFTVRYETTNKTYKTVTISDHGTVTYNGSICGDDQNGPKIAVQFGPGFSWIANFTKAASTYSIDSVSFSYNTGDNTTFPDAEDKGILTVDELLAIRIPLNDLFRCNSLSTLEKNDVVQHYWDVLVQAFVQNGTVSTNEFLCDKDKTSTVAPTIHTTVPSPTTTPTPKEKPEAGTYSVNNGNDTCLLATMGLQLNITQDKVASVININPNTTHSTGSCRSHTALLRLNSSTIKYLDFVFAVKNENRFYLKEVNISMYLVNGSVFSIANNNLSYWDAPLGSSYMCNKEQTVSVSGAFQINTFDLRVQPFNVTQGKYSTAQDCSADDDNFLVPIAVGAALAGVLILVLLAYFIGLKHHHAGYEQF
UniProt Q8NHS3, sequence (Q8NHS3 whole entry, looked up): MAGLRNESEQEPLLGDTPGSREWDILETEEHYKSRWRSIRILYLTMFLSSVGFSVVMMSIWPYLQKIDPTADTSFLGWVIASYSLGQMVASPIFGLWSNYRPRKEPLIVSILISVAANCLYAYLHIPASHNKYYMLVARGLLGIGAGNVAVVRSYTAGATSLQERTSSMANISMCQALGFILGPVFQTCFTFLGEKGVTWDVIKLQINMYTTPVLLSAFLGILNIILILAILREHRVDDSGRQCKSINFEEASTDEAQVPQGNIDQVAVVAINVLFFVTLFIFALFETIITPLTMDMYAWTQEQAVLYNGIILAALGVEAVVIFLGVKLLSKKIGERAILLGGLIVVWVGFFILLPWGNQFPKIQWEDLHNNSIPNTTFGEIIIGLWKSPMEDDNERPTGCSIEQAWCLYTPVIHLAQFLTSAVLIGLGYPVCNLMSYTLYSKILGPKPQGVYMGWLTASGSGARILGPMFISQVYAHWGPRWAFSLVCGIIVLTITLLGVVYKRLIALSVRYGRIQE
UniProt Q9BQD3, sequence (Q9BQD3 whole entry, looked up): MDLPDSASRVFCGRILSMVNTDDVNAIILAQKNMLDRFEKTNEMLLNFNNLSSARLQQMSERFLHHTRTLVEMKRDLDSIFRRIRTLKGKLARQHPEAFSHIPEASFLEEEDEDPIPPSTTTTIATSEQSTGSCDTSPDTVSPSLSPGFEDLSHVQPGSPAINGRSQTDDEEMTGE
UniProt Q5SW96, sequence (Q5SW96 whole entry, looked up): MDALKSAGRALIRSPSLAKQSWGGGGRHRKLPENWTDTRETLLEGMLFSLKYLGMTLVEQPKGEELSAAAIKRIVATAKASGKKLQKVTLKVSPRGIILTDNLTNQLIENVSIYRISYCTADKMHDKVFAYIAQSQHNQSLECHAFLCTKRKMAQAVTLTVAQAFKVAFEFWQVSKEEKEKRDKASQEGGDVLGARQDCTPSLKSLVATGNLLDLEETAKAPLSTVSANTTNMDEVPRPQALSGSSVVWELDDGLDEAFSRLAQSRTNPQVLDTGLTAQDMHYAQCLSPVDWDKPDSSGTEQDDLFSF

MAP4K4 isoform 6 (UniProt O95819) and MARCHF3 (UniProt Q86UD3) are within 0.2 log units of each other in log2 fold change: -0.031 for the first, 0.001 for the second.

MELK (UniProt Q14680) and LGALS8 isoform 2 (UniProt O00214) are within 0.2 log units of each other in log2 fold change: -0.026 for the first, 0.01 for the second.

Compared with MFAP3 (UniProt P55082), LSR isoform 3 (UniProt Q86X29) is lower in log2 fold change: 0.038 for the first, -0.232 for the second.

MAGED1 isoform 2 (UniProt Q9Y5V3) and LAPTM4B (UniProt Q86VI4) are within 0.2 log units of each other in log2 fold change: 0.003 for the first, 0 for the second.

MFSD12 isoform 3 (UniProt Q6NUT3) and MAP4K2 (UniProt Q12851) are within 0.2 log units of each other in log2 fold change: 0.115 for the first, -0.034 for the second.

First: ILF3 (UniProt Q12906)
UniProt Q12906, sequence (Q12906 whole entry, looked up): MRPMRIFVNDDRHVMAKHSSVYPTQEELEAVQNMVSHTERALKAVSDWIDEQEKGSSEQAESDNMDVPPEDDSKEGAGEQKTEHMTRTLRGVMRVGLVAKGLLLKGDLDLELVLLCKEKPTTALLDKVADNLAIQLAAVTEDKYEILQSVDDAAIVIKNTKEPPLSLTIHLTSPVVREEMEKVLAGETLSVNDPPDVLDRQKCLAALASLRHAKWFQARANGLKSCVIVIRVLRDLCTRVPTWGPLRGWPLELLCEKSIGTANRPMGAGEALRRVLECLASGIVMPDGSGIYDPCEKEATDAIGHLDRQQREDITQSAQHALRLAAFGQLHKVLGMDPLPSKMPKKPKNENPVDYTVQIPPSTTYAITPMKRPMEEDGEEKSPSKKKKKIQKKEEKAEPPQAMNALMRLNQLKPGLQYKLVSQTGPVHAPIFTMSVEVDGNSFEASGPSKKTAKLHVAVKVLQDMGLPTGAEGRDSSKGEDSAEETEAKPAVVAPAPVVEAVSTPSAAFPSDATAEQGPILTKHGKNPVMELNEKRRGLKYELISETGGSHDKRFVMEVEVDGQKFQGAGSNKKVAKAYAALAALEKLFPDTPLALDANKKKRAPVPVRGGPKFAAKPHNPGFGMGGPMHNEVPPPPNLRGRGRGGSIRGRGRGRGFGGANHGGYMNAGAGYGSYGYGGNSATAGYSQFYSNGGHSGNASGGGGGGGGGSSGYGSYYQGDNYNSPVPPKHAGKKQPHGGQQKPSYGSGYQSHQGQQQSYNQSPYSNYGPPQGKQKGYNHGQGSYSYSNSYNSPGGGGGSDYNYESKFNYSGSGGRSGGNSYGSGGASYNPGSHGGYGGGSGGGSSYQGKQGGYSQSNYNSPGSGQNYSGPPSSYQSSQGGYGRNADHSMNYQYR
Second: KCNK5 (UniProt O95279)
The log2 fold change of the first is higher: 0.106 for the first, -0.114 for the second.

In the case of LSR (UniProt M0QZL9), the log2 fold change is reported as -0.324.

What follows are targets tested with CC1=C(C=C(C=C1)NC(=O)C2=CC(=CC=C2)N(C)C)NC(=O)C3=CC=C(C=C3)O in the same assay as above.
Summary of the method: as §1

MAPK11 (UniProt Q15759) and MGRN1 isoform 2 (UniProt O60291) are within 0.2 log units of each other in log2 fold change: 0.094 for the first, -0.059 for the second.

MFSD8 (UniProt Q8NHS3) and KIF21A (UniProt H0YI78) are within 0.2 log units of each other in log2 fold change: -0.026 for the first, -0.001 for the second.

MAGEA8 (UniProt P43361) and LRRCC1 (UniProt Q9C099) are within 0.2 log units of each other in log2 fold change: 0.009 for the first, 0.039 for the second.

MAP2K5 (UniProt Q13163) and LDLRAP1 (UniProt Q5SW96) are within 0.2 log units of each other in log2 fold change: -0.085 for the first, -0.028 for the second.

ITPRID2 (UniProt P28290) and IGFBP6 (UniProt P24592) are within 0.2 log units of each other in log2 fold change: -0.003 for the first, 0.03 for the second.

MBLAC1 (UniProt A4D2B0) and KXD1 (UniProt Q9BQD3) are within 0.2 log units of each other in log2 fold change: 0.079 for the first, -0.025 for the second.

KIZ (UniProt Q2M2Z5) and MCOLN3 (UniProt Q8TDD5) are within 0.2 log units of each other in log2 fold change: 0.057 for the first, 0.013 for the second.

These targets were tested with CC1=CC=C(C=C1)SC2=C3C=C(SC3=CN=C2)C(=O)N in the same assay as above.
Summary of the method: as §1

MED29 (UniProt Q9NX70) and MARCHF3 (UniProt Q86UD3) are within 0.2 log units of each other in log2 fold change: -0.075 for the first, -0.008 for the second.

MGRN1 isoform 2 (UniProt O60291) and MFSD8 (UniProt Q8NHS3) are within 0.2 log units of each other in log2 fold change: 0.021 for the first, 0.113 for the second.

MELK (UniProt Q14680) and MAGEA8 (UniProt P43361) are within 0.2 log units of each other in log2 fold change: 0.111 for the first, 0.02 for the second.

LAMP2 isoform 2 (UniProt P13473) and ITPRID2 (UniProt P28290) are within 0.2 log units of each other in log2 fold change: -0.07 for the first, -0.103 for the second.

LSR isoform 3 (UniProt Q86X29) and MAGED1 isoform 2 (UniProt Q9Y5V3) are within 0.2 log units of each other in log2 fold change: 0.04 for the first, 0.1 for the second.

MBLAC1 (UniProt A4D2B0) and ING5 (UniProt Q8WYH8) are within 0.2 log units of each other in log2 fold change: -0.093 for the first, 0.058 for the second.

KXD1 (UniProt Q9BQD3) and KIZ (UniProt Q2M2Z5) are within 0.2 log units of each other in log2 fold change: 0 for the first, 0.003 for the second.

MCOLN3 (UniProt Q8TDD5) and MAP4K2 (UniProt Q12851) are within 0.2 log units of each other in log2 fold change: 0.15 for the first, 0.079 for the second.

First: MAPRE3 isoform 2 (UniProt Q9UPY8)
Second: KCNK5 (UniProt O95279)
The log2 fold change of the first is lower: -0.075 for the first, 0.195 for the second.

For IKZF1 (UniProt R9R4D9), the log2 fold change was -0.116.

Each target was assayed with CC1=NC(=CC=C1)C2=C(N=C(N2)C(C)(C)C)C3=CC4=NC=CN=C4C=C3 in the same assay as above.
Summary of the method: as §1

MAPK11 (UniProt Q15759) and MGRN1 isoform 2 (UniProt O60291) are within 0.2 log units of each other in log2 fold change: 0.045 for the first, -0.02 for the second.

MFSD8 (UniProt Q8NHS3) and MELK (UniProt Q14680) are within 0.2 log units of each other in log2 fold change: 0.011 for the first, -0.015 for the second.

First: LGALS8 isoform 2 (UniProt O00214)
UniProt O00214, sequence (O00214 whole entry, looked up): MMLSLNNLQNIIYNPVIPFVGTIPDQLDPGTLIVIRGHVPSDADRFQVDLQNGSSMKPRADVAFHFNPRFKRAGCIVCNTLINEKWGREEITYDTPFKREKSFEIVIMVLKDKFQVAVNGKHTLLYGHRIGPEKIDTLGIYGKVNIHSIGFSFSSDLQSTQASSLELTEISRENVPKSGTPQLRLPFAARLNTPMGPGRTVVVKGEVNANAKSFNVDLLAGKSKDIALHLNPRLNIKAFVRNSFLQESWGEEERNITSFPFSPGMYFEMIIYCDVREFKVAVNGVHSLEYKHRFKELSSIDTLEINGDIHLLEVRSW
Second: MAGEA8 (UniProt P43361)
UniProt P43361, sequence (P43361 whole entry, looked up): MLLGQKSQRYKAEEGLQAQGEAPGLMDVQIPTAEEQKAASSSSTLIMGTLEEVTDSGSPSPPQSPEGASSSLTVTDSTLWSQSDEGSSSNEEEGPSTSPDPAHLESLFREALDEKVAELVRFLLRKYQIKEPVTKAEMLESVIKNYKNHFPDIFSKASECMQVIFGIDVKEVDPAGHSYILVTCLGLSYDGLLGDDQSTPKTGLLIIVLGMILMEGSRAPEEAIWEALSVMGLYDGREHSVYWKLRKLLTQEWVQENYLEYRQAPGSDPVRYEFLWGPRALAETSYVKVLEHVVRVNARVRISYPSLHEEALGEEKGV
The log2 fold change of the first is lower: -0.228 for the first, 0.072 for the second.

LAMP2 isoform 2 (UniProt P13473) and MAP2K5 (UniProt Q13163) are within 0.2 log units of each other in log2 fold change: 0.003 for the first, 0.017 for the second.

LDLRAP1 (UniProt Q5SW96) and ITPRID2 (UniProt P28290) are within 0.2 log units of each other in log2 fold change: -0.102 for the first, -0.065 for the second.

MBLAC1 (UniProt A4D2B0) and ING5 (UniProt Q8WYH8) are within 0.2 log units of each other in log2 fold change: -0.098 for the first, -0.052 for the second.

First: KIZ (UniProt Q2M2Z5)
UniProt Q2M2Z5, sequence (Q2M2Z5 whole entry, looked up, canonical isoform): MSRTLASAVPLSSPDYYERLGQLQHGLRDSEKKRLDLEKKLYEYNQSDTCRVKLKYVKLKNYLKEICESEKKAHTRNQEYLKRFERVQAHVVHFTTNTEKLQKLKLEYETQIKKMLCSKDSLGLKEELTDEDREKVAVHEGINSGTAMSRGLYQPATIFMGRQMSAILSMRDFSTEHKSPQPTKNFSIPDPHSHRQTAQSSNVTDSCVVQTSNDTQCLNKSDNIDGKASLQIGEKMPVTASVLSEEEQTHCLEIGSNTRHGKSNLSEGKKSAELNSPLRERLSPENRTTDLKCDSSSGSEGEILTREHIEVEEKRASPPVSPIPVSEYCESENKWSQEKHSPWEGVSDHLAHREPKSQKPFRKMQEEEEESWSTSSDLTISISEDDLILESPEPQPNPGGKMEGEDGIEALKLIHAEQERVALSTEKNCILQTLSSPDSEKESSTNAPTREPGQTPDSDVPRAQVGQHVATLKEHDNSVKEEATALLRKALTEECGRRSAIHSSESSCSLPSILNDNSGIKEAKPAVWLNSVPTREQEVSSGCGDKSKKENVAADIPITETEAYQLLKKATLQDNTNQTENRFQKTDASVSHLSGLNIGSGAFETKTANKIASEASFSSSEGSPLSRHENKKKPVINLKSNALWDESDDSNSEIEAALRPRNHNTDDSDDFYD
Second: LRRFIP1 isoform 4 (UniProt Q32MZ4)
The log2 fold change of the first is lower: -0.068 for the first, 0.186 for the second.

Compared with MAPK7 (UniProt Q13164), MAP4K2 (UniProt Q12851) is higher in log2 fold change: -0.169 for the first, 0.094 for the second.

ILF3 (UniProt Q12906) and MAPRE3 isoform 2 (UniProt Q9UPY8) are within 0.2 log units of each other in log2 fold change: -0.177 for the first, -0.065 for the second.

KCNK5 (UniProt O95279) and IKZF1 (UniProt R9R4D9) are within 0.2 log units of each other in log2 fold change: 0.084 for the first, 0.026 for the second.

The targets below were run with CCCCN(Cc1ccc(C(=O)NO)cc1)C(=O)Nc1ccccc1 [Nexturastat A] in the same assay as above.
Summary of the method: as §1

MARCHF3 (UniProt Q86UD3) and MFSD8 (UniProt Q8NHS3) are within 0.2 log units of each other in log2 fold change: 0.081 for the first, -0.004 for the second.

MELK (UniProt Q14680) and LGALS8 isoform 2 (UniProt O00214) are within 0.2 log units of each other in log2 fold change: 0.134 for the first, 0.288 for the second.

LAMP2 isoform 2 (UniProt P13473) and MFAP3 (UniProt P55082) are within 0.2 log units of each other in log2 fold change: -0.015 for the first, 0.11 for the second.

LEPROT (UniProt O15243) and ITPRID2 (UniProt P28290) are within 0.2 log units of each other in log2 fold change: -0.02 for the first, -0.188 for the second.

KXD1 (UniProt Q9BQD3) and LRRFIP1 isoform 4 (UniProt Q32MZ4) are within 0.2 log units of each other in log2 fold change: -0.223 for the first, -0.077 for the second.

MAPK7 (UniProt Q13164) and ILF3 (UniProt Q12906) are within 0.2 log units of each other in log2 fold change: 0.275 for the first, 0.347 for the second.

First: KCNK5 (UniProt O95279)
Second: LSR (UniProt M0QZL9)
The log2 fold change of the first is higher: 0.106 for the first, -0.157 for the second.

For MAGED1 isoform 2 (UniProt Q9Y5V3), the log2 fold change was 0.608 (active).
